Where “and” joins values, the source holds several entries; their conditions need not be identical. Identical values can stand only once. Results filed as inconclusive are left out. For part of these data: Entries with a potency or affinity are not part of this list. Calls of active or inactive are those of the source.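 How the source made its calls, unless noted: active means normalized viability below 100% at a tested concentration; inactive means the rest.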
Key:
[1] = antimalarial activity against Dd2 strain (AID 2302;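 active means growth inhibition above 50% at the single 2 µM test dose, taken to imply half-maximal potency below 2 µM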;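 further: 0% = DMSO untreated growth and 100% = chloroquine plus artemisinin killed control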); conditions: P. falciparum Dd2 in RBCs, LDH growth readout, 72 h; at 2 µM; stronger effect = higher value
[2] = human hepatoma cell viability loss – ATP luminescence, cytotoxicity control for P. falciparum antimalarial project, primary screen (AID 2303;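 active means inhibition above 50%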;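 further: 0% = DMSO wells and 100% = digitonin-killed cells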); conditions: HepG2 viability, 24-48 h, at 10 µM, stronger effect = higher value
[3] = molecular target: L-lactate dehydrogenase (Plasmodium falciparum (isolate CDC / Honduras)) (UniProt Q27743); assay: PfLDH activity inhibition – cell lysate, 3D7 strain, counter-screen for P. falciparum growth inhibition project (AID 2304; call rule not given here;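 further: 0% = vehicle and 100% = reference inhibitor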); conditions: P. falciparum 3D7 crude extract, LDH APAD/NBT absorbance; at 2 µM; stronger effect = higher value
Sequence of L-lactate dehydrogenase (Plasmodium falciparum (isolate CDC / Honduras)) (Q27743 whole entry, looked up): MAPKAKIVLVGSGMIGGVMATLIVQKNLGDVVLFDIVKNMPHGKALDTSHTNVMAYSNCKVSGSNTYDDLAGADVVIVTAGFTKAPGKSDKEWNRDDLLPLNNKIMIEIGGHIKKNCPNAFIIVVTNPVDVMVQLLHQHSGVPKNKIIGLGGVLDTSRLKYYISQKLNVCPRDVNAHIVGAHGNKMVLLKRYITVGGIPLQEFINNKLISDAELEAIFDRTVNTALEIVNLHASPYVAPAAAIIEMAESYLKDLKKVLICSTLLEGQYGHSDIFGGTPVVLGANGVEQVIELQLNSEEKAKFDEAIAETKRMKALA

[4] = inhibition of 3D7 malaria parasite growth – strain 3D7 (AID 2306; call rule not given here;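 further: 0% = DMSO wells and 100% = chloroquine plus artemisinin control wells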); conditions: P. falciparum 3D7 erythrocytic growth, LDH absorbance, 72 h; at 2 µM; stronger effect = higher value
[5] = molecular target: Calcium-dependent protein kinase 1 (Plasmodium falciparum (isolate 3D7)) (UniProt P62344); assay: PfCDPK1 kinase inhibitors, biochemical, TCAMS library (AID 1159585; cut-off not given, nearly all actives have IC50 up to about 0.98 µM;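 further: inhibitors leave more ATP so luminescence rises with inhibition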); conditions: recombinant PfCDPK1, Kinase-Glo ATP depletion luminescence
Sequence of Calcium-dependent protein kinase 1 (Plasmodium falciparum (isolate 3D7)) (P62344 whole entry, looked up): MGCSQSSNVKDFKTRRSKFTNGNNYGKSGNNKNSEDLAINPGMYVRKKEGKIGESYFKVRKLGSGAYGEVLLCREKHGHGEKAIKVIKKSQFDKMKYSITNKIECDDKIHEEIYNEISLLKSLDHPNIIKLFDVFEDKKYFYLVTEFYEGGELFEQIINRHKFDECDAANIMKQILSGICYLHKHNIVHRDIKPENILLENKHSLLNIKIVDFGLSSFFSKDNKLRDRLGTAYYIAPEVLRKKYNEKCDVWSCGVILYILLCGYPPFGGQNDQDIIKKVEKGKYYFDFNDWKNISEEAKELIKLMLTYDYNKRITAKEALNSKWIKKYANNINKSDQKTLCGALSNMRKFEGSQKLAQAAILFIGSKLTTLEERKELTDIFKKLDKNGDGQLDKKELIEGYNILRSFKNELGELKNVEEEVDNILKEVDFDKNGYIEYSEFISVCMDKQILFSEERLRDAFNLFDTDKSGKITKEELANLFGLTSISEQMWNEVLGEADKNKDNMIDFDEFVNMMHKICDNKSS

[6] = molecular target: Plasmodium falciparum protein kinase 6 (PK6, PF3D7_1337100) (UniProt Q8IDW1); assay: PfPK6 kinase inhibitors, biochemical, TCAMS library (AID 1159586; call rule not given here); conditions: recombinant PfPK6, Kinase-Glo ATP depletion luminescence
Sequence of Plasmodium falciparum protein kinase 6 (PK6, PF3D7_1337100) (Q8IDW1 1-305): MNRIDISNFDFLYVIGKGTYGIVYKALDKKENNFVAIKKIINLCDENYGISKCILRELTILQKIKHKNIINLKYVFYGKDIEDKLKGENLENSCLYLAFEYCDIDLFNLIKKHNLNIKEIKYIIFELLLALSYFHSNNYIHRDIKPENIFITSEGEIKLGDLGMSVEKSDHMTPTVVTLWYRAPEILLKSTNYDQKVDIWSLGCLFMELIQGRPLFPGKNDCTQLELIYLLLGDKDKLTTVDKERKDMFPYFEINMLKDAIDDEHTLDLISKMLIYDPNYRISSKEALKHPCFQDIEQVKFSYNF

[7] = molecular target: Protein kinase 7 (PK7), Plasmodium falciparum 3D7 (PF3D7_0213400) (UniProt Q7YTF7); assay: inhibition of Plasmodium PK7 catalytic activity – biochemical, TCAMS antimalarial set, Kinase-Glo luminescence (AID 1159587; call rule not given here); conditions: recombinant PfPK7, Kinase-Glo ATP depletion luminescence
Sequence of Protein kinase 7 (PK7), Plasmodium falciparum 3D7 (PF3D7_0213400) (Q7YTF7 1-343): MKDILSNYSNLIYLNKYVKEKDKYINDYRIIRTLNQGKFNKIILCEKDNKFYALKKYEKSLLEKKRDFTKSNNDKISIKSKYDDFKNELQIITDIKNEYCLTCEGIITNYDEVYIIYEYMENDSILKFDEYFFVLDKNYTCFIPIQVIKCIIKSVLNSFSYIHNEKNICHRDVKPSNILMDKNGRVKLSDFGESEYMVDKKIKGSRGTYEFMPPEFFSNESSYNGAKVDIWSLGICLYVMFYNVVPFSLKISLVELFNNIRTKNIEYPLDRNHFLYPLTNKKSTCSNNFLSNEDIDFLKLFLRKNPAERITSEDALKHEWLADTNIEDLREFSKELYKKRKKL

[8] = molecular target: Calcium-dependent protein kinase 4 (Plasmodium falciparum (isolate 3D7)) (UniProt Q8IBS5); assay: PfCDPK4 kinase inhibitors, biochemical, TCAMS library (AID 1159588; cut-off not given, nearly all actives have IC50 up to about 0.91 µM); conditions: recombinant PfCDPK4, Kinase-Glo ATP depletion luminescence
Sequence of Calcium-dependent protein kinase 4 (Plasmodium falciparum (isolate 3D7)) (Q8IBS5 whole entry, looked up): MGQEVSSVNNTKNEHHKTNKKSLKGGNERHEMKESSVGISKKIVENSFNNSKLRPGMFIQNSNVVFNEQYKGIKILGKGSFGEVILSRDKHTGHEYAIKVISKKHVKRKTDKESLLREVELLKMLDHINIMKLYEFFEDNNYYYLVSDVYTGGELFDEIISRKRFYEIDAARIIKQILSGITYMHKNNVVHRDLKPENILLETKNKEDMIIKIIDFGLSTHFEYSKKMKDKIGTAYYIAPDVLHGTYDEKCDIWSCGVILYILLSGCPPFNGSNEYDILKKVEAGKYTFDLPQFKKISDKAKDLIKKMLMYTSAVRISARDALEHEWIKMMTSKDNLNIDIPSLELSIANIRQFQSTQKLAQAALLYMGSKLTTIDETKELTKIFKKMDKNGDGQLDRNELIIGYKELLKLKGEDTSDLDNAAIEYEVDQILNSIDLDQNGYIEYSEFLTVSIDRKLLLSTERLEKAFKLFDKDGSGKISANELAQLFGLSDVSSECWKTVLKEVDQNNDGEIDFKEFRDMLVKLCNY

[9] = viability loss with induced miR-34 in A549 – imaging, A549 dox-inducible miR-34, nuclei and caspase counts, primary screen (AID 1347080;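 active means compounds whose cell count with miR-34 switched on is under 0.7 times the count with it off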); conditions: A549 miR-34 inducible, Hoechst nuclei count, 48 h
[10] = chitosan synthesis blockers in C. neoformans – flow cytometry, Cibacron Brilliant Red staining (AID 1347148; call rule not given here;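 further: compound exposure lasted three days at 37 degrees C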); conditions: Cryptococcus neoformans chitosan, stronger effect = lower value; at 10 µM unless noted
[11] = test system: Aerobactin synthetase IucA (Klebsiella pneumoniae); assay: inhibition of K. pneumoniae IucA enzyme – biochemical, Tocris library, absorbance (AID 1345561; call rule not given here;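 further: 100% = enzyme without compound and 0% = no enzyme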); conditions: purified IucA enzyme assay, absorbance (OD) read-out; stronger effect = lower value;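 tested at 8 µM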
[12] = viability loss in pontine glioma line – cell-based, SU-DIPG-XVII, MIPE5.0, CellTiter-Glo, qHTS, dose response (AID 1347060; cut-off not given, nearly all actives have AC50 up to about 26 µM;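 further: cells exposed to compound for 48 hours before viability readout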); conditions: CellTiter-Glo ATP luminescence
[13] = viability loss in pontine glioma line – cell-based, JHH-DIPG-1, MIPE4.0, CellTiter-Glo, qHTS, dose response (AID 1347062; cut-off not given, nearly all actives have AC50 up to about 27 µM;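 further: cells exposed to compound for two days before readout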); conditions: JHH-DIPG-1 viability, CellTiter-Glo ATP luminescence
[14] = viability loss in pontine glioma line – cell-based, SU-DIPG-IV, MIPE4.0, CellTiter-Glo, qHTS, dose response (AID 1347063; cut-off not given, nearly all actives have AC50 up to about 30 µM;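 further: compound exposure lasted 48 hours before the viability readout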); conditions: CellTiter-Glo ATP luminescence
[15] = viability loss in pontine glioma line – cell-based, SU-DIPG-XXV, MIPE5.0, CellTiter-Glo, qHTS, dose response (AID 1347065; cut-off not given, nearly all actives have AC50 up to about 26 µM;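 further: cells exposed to compound for 48 hours before ATP readout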); conditions: CellTiter-Glo ATP luminescence
[16] = JHH-DIPG-1 glioma cell viability, MIPE5.0 library, CellTiter-Glo luminescence, qHTS (AID 1347067; cut-off not given, nearly all actives have AC50 up to about 26 µM;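 further: cells exposed to compound for 48 hours before readout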); conditions: JHH-DIPG-1 glioma viability, CellTiter-Glo ATP luminescence
[17] = growth inhibition of DIPG cells – cell-based, MIPE5.0 library, qHTS (AID 1347068; cut-off not given, nearly all actives have IC50 up to about 30 µM;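 further: cells exposed to compound for 48 hours before viability readout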); conditions: SU-DIPG-XXV viability
[18] = MELAS cybrid and Rieske KO viability enhancers – cell-based, MELAS cybrids, Rieske KO mouse fibroblasts, CellTiter-Glo, primary screen (AID 1508586;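 active means mean z-score across replicates of 1.96 or higher in either the MELAS or the Rieske mutant cell line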;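 further: z relative to plate mean and SD of compound and empty wells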); conditions: low glucose
[19] = galactose survival enhancers in mitochondrial complex I cybrids – cell-based, galactose medium, ATP luminescence, primary screen (AID 1645843;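 active means z-score of at least 1.8 in each of two replicates, scored against plate mean and spread of sample wells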;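 further: positive z means more ATP and so rescue of galactose-driven cybrid death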); conditions: complex I mutant cybrid cells, 72 h, stronger effect = higher value
[20] = viability loss in pontine glioma line – cell-based, SU-DIPG-XIII, MIPE5.0, CellTiter-Glo, qHTS, dose response (AID 1347064; cut-off not given, nearly all actives have AC50 up to about 23 µM;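 further: cells exposed to compound for 48 hours before the viability read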); conditions: CellTiter-Glo ATP luminescence
[21] = growth inhibition of DIPG cells – cell-based, MIPE4.0 library, CellTiter-Glo luminescence, qHTS (AID 1347066; cut-off not given, nearly all actives have AC50 up to about 30 µM;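 further: cells exposed to compound for 48 hours before readout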); conditions: SU-DIPG-VI viability, CellTiter-Glo ATP luminescence
[22] = compounds altering HSF1 focus formation in cells – imaging, Selleck Cancer Library (AID 1347162; in the data active means plate-normalised HSF1 focus index below about 0.46); conditions: human cells, HSF1 nuclear foci imaging, at 10 µM; SSMD: measured here: HSF1 foci SSMD mean; cell count: measured here: cell number; plate-normalised HSF1 focus index: stronger effect = lower value
[23] = drug combination growth inhibition, ovarian cancer – cell-based, oncology-focused library, rucaparib conditional, profiling panel (AID 1508598); conditions: patient-derived ovarian cancer cells, CellTiter-Glo viability, 144 h, stronger effect = lower value
[24] = stronger effect = lower value, cell number ratio, induced over uninduced
[25] = measured here: relative caspase fold change +Dox/-Dox
[26] = measured here: total cells with miR-34 induction, stronger effect = lower value
[27] = measured here: total cells without miR-34 induction
[28] = MELAS cybrid survival, CellTiter-Glo 48 h, stronger effect = higher value
[29] = Rieske KO mouse fibroblast survival, CellTiter-Glo 72 h

CCOc1ccc(-c2nc3ccc(-c4nc5ccc(N6CCN(C)CC6)cc5[nH]4)cc3[nH]2)cc1
active: growth inhibition [1] 99% | growth inhibition [4] 100%
0.41: fold change [9, 25]
711: cell count [9, 27]
inactive: inhibition [2] 16% | inhibition [3] 1% | outcome [5] | outcome [6] | outcome [7] | outcome [8] | fold change [9, 24] 1.13 | fold fluorescence [10] 1.62 [at 110.5 µM]
805: cell count [9, 26]

COc1cc2c(Nc3ccc(NC(=O)c4ccccc4)cc3)ncnc2cc1OCCCN1CCOCC1
1920 and 4040: cell count [9, 26]
inactive: inhibition [2] 14% | inhibition [3] 5% | outcome [5] | outcome [6] | outcome [7] | outcome [8] | remaining activity [11] 94.5% | fold change [9, 24] 1.01 and 1.03 | z-score [18, 28] -0.661 | z-score [19] -0.64
0.628: z-score [18, 29]
1 and 1.45: fold change [9, 25]
1900 and 3920: cell count [9, 27]
active: growth inhibition [1] 93% | growth inhibition [4] 99% | AC50 [12] 4.68 µM | AC50 [13] 20.9 µM | AC50 [14] 18.7 µM | AC50 [15] 1.32 µM | AC50 [16] 20.9 µM | IC50 [17] 8.33 µM

CN(C)CCCSc1ccccc1NC(=O)C=Cc1ccccc1
active: growth inhibition [4] 85%
8880: cell count [9, 26]
9280: cell count [9, 27]
inactive: growth inhibition [1] -3% | inhibition [2] -4% | inhibition [3] -5% | outcome [5] | outcome [6] | outcome [7] | outcome [8] | fold change [9, 24] 0.957 | z-score [19] -0.13
1.81: fold change [9, 25]

FC(F)c1nc2ccccc2n1-c1nc(N2CCOCC2)nc(N2CCOCC2)n1
inactive: inhibition [2] 47% | inhibition [3] -2% | outcome [5] | outcome [6] | outcome [7] | outcome [8] | fold change [9, 24] 0.814 | plate-normalised HSF1 focus index [22] 0.994 | viability ([23]; at 0.000305 µM, OCI-C5x cells, with rucaparib 10 µM, 100% = cells with rucaparib alone) 125% | viability ([23]; at 0.000305 µM, OCI-C5x cells, without rucaparib) 124% | viability ([23]; at 0.00122 µM, OCI-C5x cells, without rucaparib) 119% | viability ([23]; at 0.00488 µM, OCI-C5x cells, with rucaparib 10 µM, 100% = cells with rucaparib alone) 115% | viability ([23]; at 0.00488 µM, OCI-C5x cells, without rucaparib) 120% | viability ([23]; at 0.0195 µM, OCI-C5x cells, with rucaparib 10 µM, 100% = cells with rucaparib alone) 122% | viability ([23]; at 0.0195 µM, OCI-C5x cells, without rucaparib) 116% | viability ([23]; at 0.0781 µM, OCI-C5x cells, with rucaparib 10 µM, 100% = cells with rucaparib alone) 126% | viability ([23]; at 0.0781 µM, OCI-C5x cells, without rucaparib) 117% | viability ([23]; at 0.313 µM, OCI-C5x cells, with rucaparib 10 µM, 100% = cells with rucaparib alone) 128% | viability ([23]; at 0.313 µM, OCI-C5x cells, without rucaparib) 111% | viability ([23]; at 1.25 µM, OCI-C5x cells, with rucaparib 10 µM, 100% = cells with rucaparib alone) 107% | viability ([23]; at 1.25 µM, OCI-C5x cells, without rucaparib) 126%
active: growth inhibition [1] 99% | growth inhibition [4] 99% | AC50 [12] 0.742 µM | AC50 [14] 0.235 µM | AC50 [20] 0.833 µM | AC50 [15] 0.417 µM | AC50 [21] 3.32 µM | AC50 [16] 2.95 µM | z-score [18, 28] 2.99 | viability ([23]; at 0.000305 µM, OCI-P5x cells, with rucaparib 20 µM, 100% = cells with rucaparib alone) 88.5% | viability ([23]; at 0.000305 µM, OCI-P5x cells, without rucaparib) 82.7% | viability ([23]; at 0.00122 µM, OCI-P5x cells, with rucaparib 20 µM, 100% = cells with rucaparib alone) 75.5% | viability ([23]; at 0.00122 µM, OCI-P5x cells, without rucaparib) 34.1% | viability ([23]; at 0.00488 µM, OCI-P5x cells, with rucaparib 20 µM, 100% = cells with rucaparib alone) 93.4% | viability ([23]; at 0.00488 µM, OCI-P5x cells, without rucaparib) 97.4% | viability ([23]; at 0.0195 µM, OCI-P5x cells, with rucaparib 20 µM, 100% = cells with rucaparib alone) 94.1% | viability ([23]; at 0.0195 µM, OCI-P5x cells, without rucaparib) 90.9% | viability ([23]; at 0.0781 µM, OCI-P5x cells, with rucaparib 20 µM, 100% = cells with rucaparib alone) 89.9% | viability ([23]; at 0.0781 µM, OCI-P5x cells, without rucaparib) 93% | viability ([23]; at 0.313 µM, OCI-P5x cells, with rucaparib 20 µM, 100% = cells with rucaparib alone) 88.2% | viability ([23]; at 0.313 µM, OCI-P5x cells, without rucaparib) 84.5% | viability ([23]; at 1.25 µM, OCI-P5x cells, with rucaparib 20 µM, 100% = cells with rucaparib alone) 42% | viability ([23]; at 1.25 µM, OCI-P5x cells, without rucaparib) 62.9% | viability ([23]; at 5 µM, OCI-C5x cells, with rucaparib 10 µM, 100% = cells with rucaparib alone) 25.2% | viability ([23]; at 5 µM, OCI-C5x cells, without rucaparib) 45.8% | viability ([23]; at 5 µM, OCI-P5x cells, with rucaparib 20 µM, 100% = cells with rucaparib alone) 8.53% | viability ([23]; at 5 µM, OCI-P5x cells, without rucaparib) 15.4%
0.918: fold change [9, 25]
6850: cell count [22]
-0.274: SSMD [22]
-0.193: z-score [18, 29]
1920: cell count [9, 26]
2350: cell count [9, 27]

Reference: PubChem BioAssay
